Experimental data as given in publication PMC7862700, “An all-to-all approach to the identification of sequence-specific readers for epigenetic DNA modifications on cytosine”.

Columns and labels:
Test in all cases: DAPPL (digital affinity profiling via proximity ligation, sequencing); 10 mM Tris-HCl pH 7.5, 50 mM NaCl, 1 mM DTT, 4% glycerol, room temperature, 30 min; GST-TFs on glutathione beads, 16-mer random dsDNA library, 0.1% formaldehyde crosslink after washing; high values mean tight binding
Conditions in all cases: protein: recombinant; tags: N-terminal GST; dsDNA, one strand shown
FLI1 = biological target: T1, FLI1 (Homo sapiens, UniProt Q01543 1-452)
T1 sequence: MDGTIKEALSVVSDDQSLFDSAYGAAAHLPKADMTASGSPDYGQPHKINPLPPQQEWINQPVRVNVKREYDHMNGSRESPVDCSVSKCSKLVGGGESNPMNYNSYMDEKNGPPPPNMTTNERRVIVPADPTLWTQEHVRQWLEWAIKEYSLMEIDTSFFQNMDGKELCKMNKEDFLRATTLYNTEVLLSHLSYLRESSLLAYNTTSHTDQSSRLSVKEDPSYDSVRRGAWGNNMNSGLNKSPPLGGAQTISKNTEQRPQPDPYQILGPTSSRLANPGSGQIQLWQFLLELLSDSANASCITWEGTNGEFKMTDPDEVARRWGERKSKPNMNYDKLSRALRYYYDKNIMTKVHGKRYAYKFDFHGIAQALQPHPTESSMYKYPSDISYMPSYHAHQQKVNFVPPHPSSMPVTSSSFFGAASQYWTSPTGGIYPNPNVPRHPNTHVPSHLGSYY
Procedure, shortened: (§1)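 Binding signal is given per hexamer as its read frequency for a factor divided by its frequency in the tag-only sample. GST-fused human transcription factors were expressed in yeast, captured on glutathione beads, barcoded with DNA and pooled with that sample, then incubated with 200 nmole of a 16-mer random double-stranded DNA library in Tris/NaCl/DTT/glycerol buffer for 30 min at room temperature. The pools were then washed, crosslinked, proximity-ligated, amplified by PCR and sequenced on an Illumina NextSeq500.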

ELK1 = biological target: T2, ELK1 (Homo sapiens, UniProt P19419 1-428)
T2 sequence: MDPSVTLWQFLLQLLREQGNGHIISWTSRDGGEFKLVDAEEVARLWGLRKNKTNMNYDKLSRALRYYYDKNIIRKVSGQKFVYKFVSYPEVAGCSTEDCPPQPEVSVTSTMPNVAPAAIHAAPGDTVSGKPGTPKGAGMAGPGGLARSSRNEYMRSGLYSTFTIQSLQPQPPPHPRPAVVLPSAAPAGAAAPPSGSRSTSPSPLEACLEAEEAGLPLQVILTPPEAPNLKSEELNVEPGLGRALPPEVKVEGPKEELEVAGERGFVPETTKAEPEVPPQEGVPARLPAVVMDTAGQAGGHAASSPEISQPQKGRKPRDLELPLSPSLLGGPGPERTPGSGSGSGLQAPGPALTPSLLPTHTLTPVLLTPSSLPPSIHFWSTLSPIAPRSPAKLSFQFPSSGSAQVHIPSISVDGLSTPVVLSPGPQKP
Procedure, shortened: as §1

GABPA = biological target: T3, GABPA (Homo sapiens, UniProt Q06546 1-454)
T3 sequence: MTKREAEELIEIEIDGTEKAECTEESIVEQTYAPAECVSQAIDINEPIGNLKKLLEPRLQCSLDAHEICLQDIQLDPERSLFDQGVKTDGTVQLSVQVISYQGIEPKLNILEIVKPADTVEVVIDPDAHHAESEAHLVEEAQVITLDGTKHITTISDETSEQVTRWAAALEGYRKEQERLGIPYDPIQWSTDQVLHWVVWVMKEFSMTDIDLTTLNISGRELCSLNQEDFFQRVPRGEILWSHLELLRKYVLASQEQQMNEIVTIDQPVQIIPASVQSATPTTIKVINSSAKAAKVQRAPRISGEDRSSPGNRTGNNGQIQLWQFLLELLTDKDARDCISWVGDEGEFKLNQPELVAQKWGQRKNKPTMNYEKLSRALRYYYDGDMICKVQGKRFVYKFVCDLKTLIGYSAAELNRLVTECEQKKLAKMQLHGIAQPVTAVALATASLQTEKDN
Procedure, shortened: as §1

ERG = biological target: T4, ERG (Homo sapiens, UniProt P11308 1-479)
T4 sequence: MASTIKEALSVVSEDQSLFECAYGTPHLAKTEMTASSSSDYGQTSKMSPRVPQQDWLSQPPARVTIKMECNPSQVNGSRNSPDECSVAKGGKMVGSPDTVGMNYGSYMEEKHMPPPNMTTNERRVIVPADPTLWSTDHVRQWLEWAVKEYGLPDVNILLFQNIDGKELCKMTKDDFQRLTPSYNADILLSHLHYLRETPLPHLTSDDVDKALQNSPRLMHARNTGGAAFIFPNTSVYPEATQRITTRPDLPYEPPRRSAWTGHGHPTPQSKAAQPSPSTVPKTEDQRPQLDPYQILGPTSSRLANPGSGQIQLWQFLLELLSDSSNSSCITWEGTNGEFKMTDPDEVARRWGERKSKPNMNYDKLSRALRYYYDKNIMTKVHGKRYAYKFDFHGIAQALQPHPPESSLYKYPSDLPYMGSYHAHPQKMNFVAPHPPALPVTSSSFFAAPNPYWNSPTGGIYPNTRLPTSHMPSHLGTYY
Procedure, shortened: as §1

ELF1 = ELF1 (Homo sapiens, UniProt P32519 1-619)
Sequence of ELF1 (P32519 whole entry): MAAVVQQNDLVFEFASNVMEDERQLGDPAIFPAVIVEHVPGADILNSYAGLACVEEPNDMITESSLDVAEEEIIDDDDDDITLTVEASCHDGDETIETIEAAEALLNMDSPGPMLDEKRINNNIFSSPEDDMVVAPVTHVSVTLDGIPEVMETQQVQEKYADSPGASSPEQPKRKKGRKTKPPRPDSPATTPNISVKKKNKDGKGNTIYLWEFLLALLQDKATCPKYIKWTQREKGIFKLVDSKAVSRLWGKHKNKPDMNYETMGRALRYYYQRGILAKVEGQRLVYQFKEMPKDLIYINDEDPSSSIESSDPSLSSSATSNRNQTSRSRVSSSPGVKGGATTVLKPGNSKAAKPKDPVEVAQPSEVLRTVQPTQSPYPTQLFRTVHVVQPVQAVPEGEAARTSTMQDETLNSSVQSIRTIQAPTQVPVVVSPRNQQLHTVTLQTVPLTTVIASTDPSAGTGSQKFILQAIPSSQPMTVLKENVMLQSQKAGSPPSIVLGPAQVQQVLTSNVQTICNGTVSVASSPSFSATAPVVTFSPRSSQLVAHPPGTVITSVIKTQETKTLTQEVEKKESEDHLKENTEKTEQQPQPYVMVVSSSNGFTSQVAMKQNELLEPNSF
Procedure, shortened: as §1

EHF = biological target: T5, EHF (Homo sapiens, UniProt Q9NZC4 1-300)
T5 sequence: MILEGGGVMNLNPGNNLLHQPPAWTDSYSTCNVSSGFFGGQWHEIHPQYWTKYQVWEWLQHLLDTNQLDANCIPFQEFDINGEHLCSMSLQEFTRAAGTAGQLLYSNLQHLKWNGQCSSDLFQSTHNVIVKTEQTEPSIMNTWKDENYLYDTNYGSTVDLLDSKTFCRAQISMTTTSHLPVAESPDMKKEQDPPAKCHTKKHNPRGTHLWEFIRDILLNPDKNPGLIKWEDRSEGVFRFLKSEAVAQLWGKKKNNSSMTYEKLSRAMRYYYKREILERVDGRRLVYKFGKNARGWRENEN
Procedure, shortened: as §1

SPI1 = SPI1 (Homo sapiens, UniProt P17947 1-270)
Procedure, shortened: as §1

SPIB = SPIB (Homo sapiens, UniProt Q01892 1-262)
Sequence of SPIB (Q01892 whole entry): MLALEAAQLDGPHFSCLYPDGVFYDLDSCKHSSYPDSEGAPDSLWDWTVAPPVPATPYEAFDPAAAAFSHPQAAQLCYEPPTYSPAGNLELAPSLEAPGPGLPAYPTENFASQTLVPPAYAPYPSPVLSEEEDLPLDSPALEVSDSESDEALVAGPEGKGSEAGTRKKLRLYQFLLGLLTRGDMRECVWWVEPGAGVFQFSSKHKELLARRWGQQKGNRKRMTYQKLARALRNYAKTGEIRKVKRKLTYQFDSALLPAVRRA
Procedure, shortened: as §1

ELK3 = biological target: T6, ELK3 (Homo sapiens, UniProt P41970 1-407)
T6 sequence: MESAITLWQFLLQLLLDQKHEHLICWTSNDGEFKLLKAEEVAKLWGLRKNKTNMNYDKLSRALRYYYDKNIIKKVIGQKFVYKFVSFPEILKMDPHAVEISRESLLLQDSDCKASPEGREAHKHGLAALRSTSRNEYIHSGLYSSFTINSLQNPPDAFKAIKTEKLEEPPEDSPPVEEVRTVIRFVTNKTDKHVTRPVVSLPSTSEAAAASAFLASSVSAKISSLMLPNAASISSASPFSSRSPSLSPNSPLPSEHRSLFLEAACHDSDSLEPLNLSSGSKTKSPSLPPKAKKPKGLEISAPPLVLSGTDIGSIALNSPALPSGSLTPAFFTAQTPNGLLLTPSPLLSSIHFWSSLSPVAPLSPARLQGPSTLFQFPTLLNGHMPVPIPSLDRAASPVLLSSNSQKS
Procedure, shortened: as §1

FEV = biological target: T7, FEV (Homo sapiens, UniProt Q99581 1-238)
T7 sequence: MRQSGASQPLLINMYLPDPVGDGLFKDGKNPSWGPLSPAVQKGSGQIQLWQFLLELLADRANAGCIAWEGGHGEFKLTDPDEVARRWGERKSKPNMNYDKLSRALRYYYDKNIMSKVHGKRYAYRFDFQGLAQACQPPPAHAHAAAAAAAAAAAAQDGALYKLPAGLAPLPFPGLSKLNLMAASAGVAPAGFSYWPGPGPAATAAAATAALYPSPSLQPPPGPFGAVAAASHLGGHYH
Procedure, shortened: as §1

Sequence: GGAAGA
- binding signal (FLI1): 1.06 fold enrichment (6-mer frequency, TF over GST control)
- binding signal (ELK1): 1.16 fold enrichment (6-mer frequency, TF over GST control)
- binding signal (GABPA): 1.11 fold enrichment (6-mer frequency, TF over GST control)
- binding signal (ERG): 1.2 fold enrichment (6-mer frequency, TF over GST control)
- binding signal (ELF1): 1.02 fold enrichment (6-mer frequency, TF over GST control)
- binding signal (EHF): 1.3 fold enrichment (6-mer frequency, TF over GST control)
- binding signal (SPI1): 1.17 fold enrichment (6-mer frequency, TF over GST control)
- binding signal (SPIB): 1.19 fold enrichment (6-mer frequency, TF over GST control)
- binding signal (ELK3): 1.19 fold enrichment (6-mer frequency, TF over GST control)
- binding signal (FEV): 1.05 fold enrichment (6-mer frequency, TF over GST control)
